Screening results as filed in PubChem BioAssay.
SMN2 splice up: SMN2 splice variant enhancement. HEK293 SMN2-luciferase splicing reporter, luminescence, 30-36 h. Potency, µM (highest dose often 46.1 µM), for the others: at the highest dose activity change, positive = activation, most hits filed as activators. 2.8% of 210,000 active. AID 1458; also: % of control where 0% means no effect; nearly all actives have a fitted effect of over 55% in size
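qHTS luciferase splicing reporter: luminescence rises when SMN2 exon 7 is included in transfected HEK293 cells. Compound exposure lasted 30-36 h at 37C, with 4.5 mM final sodium butyrate as control, followed by a ONE-Glo read.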
FLuc modulator: inhibits or activates purified firefly luciferase, miR-21 counter-screen; 6.9% of 360,000 active; purified FLuc, Km substrates, luminescence inhibition; Potency, µM (titrated, usually from 57.5 µM), without a hit: at the highest dose activity change, negative = inhibition, hits mostly inhibitors; P08659;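 also: plate controls were vehicle for no effect and reference inhibitor for full effect; nearly all actives have a fitted effect of over 55% in size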
Target sequence (P08659 whole entry, looked up): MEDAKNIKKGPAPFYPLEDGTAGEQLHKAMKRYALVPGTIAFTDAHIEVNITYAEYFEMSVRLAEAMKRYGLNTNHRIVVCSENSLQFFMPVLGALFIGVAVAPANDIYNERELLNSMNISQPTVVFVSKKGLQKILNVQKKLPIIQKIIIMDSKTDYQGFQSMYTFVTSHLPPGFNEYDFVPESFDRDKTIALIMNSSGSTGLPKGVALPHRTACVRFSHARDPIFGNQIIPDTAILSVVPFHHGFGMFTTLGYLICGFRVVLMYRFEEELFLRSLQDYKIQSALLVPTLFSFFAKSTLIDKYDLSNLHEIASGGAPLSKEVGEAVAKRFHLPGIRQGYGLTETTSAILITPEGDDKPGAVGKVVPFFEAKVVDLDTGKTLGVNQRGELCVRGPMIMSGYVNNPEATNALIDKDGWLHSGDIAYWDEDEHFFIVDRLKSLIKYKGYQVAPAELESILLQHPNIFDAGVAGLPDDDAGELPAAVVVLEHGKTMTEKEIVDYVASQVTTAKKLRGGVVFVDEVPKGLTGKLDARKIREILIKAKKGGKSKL
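Purified P. pyralis luciferase (10nM final) with 10uM D-luciferin and 10uM ATP (Km levels) in 50mM Tris acetate pH 7.5, 10mM Mg acetate, 0.01% Tween-20, 0.05% BSA; qHTS 6-point titration, ~60 µM downward; luminescence read.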
NPC1 promoter act: activates the NPC1 promoter; Huh7 NPC1 promoter luciferase reporter, 24 h; Potency, µM (highest dose often 9.22 µM), without a hit: top-dose activation, most hits filed as activators; 2.4% of 320,000 active; AID 485313; also: % of control where 0% means no effect; nearly all actives have a fitted effect of over 60% in size
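Quantitative HTS used a cell-based reporter: Huh7 cells stably bearing the NPC1 promoter upstream of luciferase were treated with compounds for 24 h, and promoter activation was read as luminescence.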
ELG1 repair inh: inhibitors of ELG1-dependent DNA repair in HEK293T cells; HEK293T ELG1-luciferase reporter, luminescence, 16 h; DNA damage induced by 5-fluorouridine; Potency, µM (titrated, usually from 46.1 µM), for inactives: top-dose activity change, negative = inhibition, hits mostly inhibitors; 2.3% of 330,000 active; AID 504467; also: % is scaled to controls: 0 for no effect and ±100 for the full control effect; nearly all actives have a fitted effect of over 55% in size
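Cells (2,000 per well) received 5-fluorouridine plus test compound or DMSO and were incubated 16 hr at 37 °C, 5% CO2. Luciferase activity was read by luminescence 30 min after ONE-Glo addition; signal suppression marked inhibition of damage-induced ELG1 function.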
Rab9 promoter act: activators of Rab9 promoter | Huh7 Rab9 promoter-luciferase reporter, luminescence, 24 h | Potency, µM (doses to about 9.22 µM), without a hit: at the highest dose activation, negative = inhibition, hits mostly activators | 2.8% of 320,000 active | AID 485297; also: % of control where 0% means no effect; nearly all actives have a fitted effect of over 60% in size
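Stable Rab9-luc Huh7, 1500 cells/well, 2 h settle; cmpd in DMSO, 24 h, 37 °C/5% CO2; luciferase reagent 10 min RT; luminescence.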
ELG1 genotoxic: induces genotoxicity in HEK293T cells with luciferase-tagged ELG1 | Potency, µM (top dose mostly 46 µM), for the others: at the top dose activity change, positive = activation, usual class: activators | HEK293T ELG1-luciferase reporter, luminescence, 16 h | 1.3% of 330,000 active | AID 504466; also: % of control where 0% means no effect; nearly all actives have a fitted effect of over 60% in size
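Luminescence read-out: rising ELG1-luciferase signal, reflecting elevated ELG1 protein under genetic stress, flags genotoxic compounds. Cells were treated for 16 hr at 37 °C before ONE-Glo detection.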
* marks the source's active call; other numbers are inactive results. Most compounds without a hit are left out; they make up all but 9.2% or so of the library. Calls follow the shape of the dose curve; as a rule, active = well fitted curve in the direction sought with a large enough effect; inconclusive = small, poorly fitted or top-dose-only effect, or another doubt; inactive = no such curve, though single readings can be large; an effect the other way counts as inactive or inconclusive. Potency is read from the fitted curve at half-maximal effect.

Results for COCCCn1c(C)nnc1SCC(=O)Nc1cccc(C)c1 ?
FLuc modulator: -2%; NPC1 promoter act: -1%; ELG1 repair inh: 0%; Rab9 promoter act: 6%; ELG1 genotoxic: 1%

How did Cc1ccc(O)c(C2=NNC(c3ccc(Cl)cc3)C2)c1 (stereo unspecified) do in these assays?
FLuc modulator: 27µM*; NPC1 promoter act: 0%; ELG1 repair inh: 18%; Rab9 promoter act: 27%; ELG1 genotoxic: 5%

Results for CC(=O)Nc1nonc1NC(=O)c1ccc(C(C)(C)C)cc1 ?
SMN2 splice up: inconclusive; FLuc modulator: inconclusive; NPC1 promoter act: inconclusive; ELG1 repair inh: inconclusive; Rab9 promoter act: 3.5µM*; ELG1 genotoxic: 19%

Results for Cc1cc(C)c2c(N)c(C(=O)N/N=C/c3cccnc3)sc2n1 ?
FLuc modulator: inconclusive; NPC1 promoter act: inconclusive; ELG1 repair inh: inconclusive; Rab9 promoter act: inconclusive; ELG1 genotoxic: 11%

How did O=C(COC(=O)c1cccnc1Cl)Nc1ccc2c(c1)OCCO2 do in these assays?
SMN2 splice up: 5%; FLuc modulator: 8.5µM*; NPC1 promoter act: -2%; ELG1 repair inh: -7%; Rab9 promoter act: -2%; ELG1 genotoxic: 7%

How did O=C1C(=Cc2ccc(Br)o2)C(=O)c2ccccc21 do in these assays?
SMN2 splice up: 9%; FLuc modulator: 13µM*; NPC1 promoter act: 9%; ELG1 repair inh: 17%; Rab9 promoter act: 22%; ELG1 genotoxic: 7%

How did Nc1c(C(=O)NCc2ccco2)c2nc3ccccc3nc2n1CCc1ccccc1F do in these assays?
SMN2 splice up: -5%; FLuc modulator: -1%; NPC1 promoter act: -2%; ELG1 repair inh: -29%; Rab9 promoter act: -7%; ELG1 genotoxic: -12%

How did O=C(CSc1ccccc1)N1CCc2ccccc21 do in these assays?
SMN2 splice up: 18µM*; FLuc modulator: 6.7µM*; NPC1 promoter act: 3.5µM*; ELG1 repair inh: inconclusive; Rab9 promoter act: 3.5µM*; ELG1 genotoxic: inconclusive

What do the screens show for `COc1cccc(-c2cc(C(=O)Nc3cccnc3Cl)no2)c1`?
SMN2 splice up: -1%; FLuc modulator: -12%; NPC1 promoter act: 18%; ELG1 repair inh: inconclusive; Rab9 promoter act: 2%; ELG1 genotoxic: inconclusive

Results for COCC(=O)N1CCC[C@@]2(CCN(Cc3ccccc3)C2)C1 ?
SMN2 splice up: 2%

How did O=C(Nc1cccc(S(=O)(=O)C(F)F)c1)c1ccc(Cl)c(S(=O)(=O)N2CCOCC2)c1 do in these assays?
SMN2 splice up: -60%; FLuc modulator: -1%; NPC1 promoter act: -3%; ELG1 repair inh: 7.3µM*; Rab9 promoter act: -9%; ELG1 genotoxic: -10%

What do the screens show for `CC(=O)Nc1cccc(-c2nnc(SCC(=O)c3cc([N+](=O)[O-])ccc3Br)o2)c1`?
SMN2 splice up: 4%; FLuc modulator: -14%

What do the screens show for `COc1ccc(CCNC(=O)c2cc3sccc3n2Cc2ccc(Cl)cc2)cc1OC`?
SMN2 splice up: -43%; FLuc modulator: 6%

How did COc1ccc(/C=C\c2nc(=O)c3ccccc3o2)cc1 do in these assays?
FLuc modulator: 3.8µM*; NPC1 promoter act: inconclusive; ELG1 repair inh: inconclusive; Rab9 promoter act: inconclusive; ELG1 genotoxic: inconclusive

What do the screens show for `COc1ccc2c(c1)C(=O)/C(=C/C=C/c1ccccc1)CC2`?
SMN2 splice up: 11µM*; FLuc modulator: 9.5µM*; NPC1 promoter act: inconclusive; ELG1 repair inh: inconclusive; Rab9 promoter act: inconclusive; ELG1 genotoxic: 5%

Results for N/C(=N\c1nc2ccccc2o1)NC(=O)c1ccccc1 ?
SMN2 splice up: 13%; FLuc modulator: inconclusive; NPC1 promoter act: 4µM*; ELG1 repair inh: inconclusive; Rab9 promoter act: inconclusive; ELG1 genotoxic: 8.2µM*

What do the screens show for `CCc1ccc(NC(=O)c2cccc(N3CCCS3(=O)=O)c2)cc1`?
FLuc modulator: 12µM*

What do the screens show for `CCN1CCN(CCCNC(=O)CNC(=O)c2nn(-c3ccc(OC)cc3OC)c(=O)c3ccccc23)CC1`?
FLuc modulator: -2%; NPC1 promoter act: 1%; ELG1 repair inh: 5%; Rab9 promoter act: 0%; ELG1 genotoxic: 0%

How did CCc1cccc2c(C(=O)COC(=O)c3nccnc3N)c[nH]c12 do in these assays?
FLuc modulator: 15µM*; NPC1 promoter act: 25%; ELG1 repair inh: inconclusive; Rab9 promoter act: inconclusive; ELG1 genotoxic: inconclusive

Results for CCN(C(=O)COc1ccc(C(C)=O)cc1)c1cccc2ccccc12 ?
ELG1 repair inh: inconclusive; ELG1 genotoxic: 0%

How did O=C(Nc1ccccc1)C1C2CCC3C(CCC21)C3(Cl)Cl (stereo unspecified) do in these assays?
SMN2 splice up: -17%; FLuc modulator: -7%; NPC1 promoter act: -5%; ELG1 repair inh: -13%; Rab9 promoter act: -4%; ELG1 genotoxic: -3%

What do the screens show for `COc1ccc(-c2coc3cc(O)ccc3c2=O)cc1`?
SMN2 splice up: 11µM*

Results for CN(c1ccccc1)S(=O)(=O)c1nnc(NC(=O)COc2ccccc2F)s1 ?
FLuc modulator: -1%; NPC1 promoter act: -6%; ELG1 repair inh: -5%; Rab9 promoter act: -2%; ELG1 genotoxic: -4%

Results for COc1ccc(-c2nn(-c3ccccc3)cc2N)cc1 ?
SMN2 splice up: 14µM*; FLuc modulator: 11µM*; NPC1 promoter act: 3.5µM*; ELG1 repair inh: inconclusive; Rab9 promoter act: 2.8µM*; ELG1 genotoxic: inconclusive

What do the screens show for `CCOC(=O)c1c(C)n(C)c2ccc(OCC(O)Cn3nc(C)c(Br)c3C)cc12` (stereo unspecified)?
SMN2 splice up: 3%; FLuc modulator: -10%; NPC1 promoter act: -1%; ELG1 repair inh: 21µM*; Rab9 promoter act: 0%; ELG1 genotoxic: -9%

What do the screens show for `COc1ccc(NC2CCCN(C(=O)CN3CCOC3=O)C2)cc1` (stereo unspecified)?
FLuc modulator: 11µM*; NPC1 promoter act: inconclusive; ELG1 repair inh: inconclusive; Rab9 promoter act: inconclusive; ELG1 genotoxic: inconclusive
